Inconclusive results are not listed. A number with no mark means an inactive call. Activity calls are given as the source filed them. Calls follow the shape of the dose curve; as a rule, active = well fitted cell-killing curve with a large enough effect; inconclusive = small, poorly fitted or top-dose-only effect, or effect the other way; inactive = no such curve, though single readings can be large or run the other way.
assay: Quantitative High-Throughput drug screen in 47 multiple myeloma cell lines against the NCATS MIPE library collection: L363_DSMZ cell viability assay (AID 1918984); conditions: L363 myeloma viability, CellTiter-Glo ATP luminescence, 48 h; series mostly up to 45.8 µM; viability (% of control): at the top concentration; also: nearly all actives have a fitted effect of over 40% in size
How it was run: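 Cells were exposed to library compounds for 48 hours, after which ATP was measured by CellTiter-Glo. Signal was taken as median relative luminescence units.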
Potency is read from the fitted curve at half-maximal effect.

Structure (SMILES) | viability (% of control) | Potency
Cc1cc(O)c2c(c1)C(=O)c1cccc(O)c1C2=O | 104% | 
CCC(C(=O)O)C1CCC(C)C(C(C)C(O)C(C)C(=O)C(CC)C2OC3(C=CC(O)[C@@]4(CC[C@](C)(C5CC[C@@](O)(CC)C(C)O5)O4)O3)C(C)CC2C)O1 (stereo partly drawn) |  | 833 nM (active)
CC(=O)[C@]1(O)Cc2c(O)c3c(c(O)c2[C@@H](O[C@H]2C[C@H](N)[C@@H](O)[C@H](C)O2)C1)C(=O)c1ccccc1C3=O |  | 1320 nM (active)
COc1cc(C=CC(=O)CC(=O)C=Cc2ccc(O)c(OC)c2)ccc1O |  | 3030 nM (active)
CN(CC(=O)N(Cc1ccc(C2CCCCC2)cc1)c1ccc(C(=O)O)c(O)c1)S(=O)(=O)c1c(F)c(F)c(F)c(F)c1F |  | 9350 nM (active)
CC(C)(C)[C@H](NC(=O)c1ccc(N)c(Cl)c1)C(=O)N1CCC[C@@H]1C(=O)N[C@H](C#N)CC(=O)O | 111% [at 3.51 µM] | 
Cn1cnc(=N)c2[nH]cnc21 |  | 132 nM (active)
COc1ccc2c(c1OC)C(=O)OC2[C@H]1c2c(cc3c(c2OC)OCO3)CCN1C (stereo partly drawn) |  | 74.3 nM (active)
C[C@@H]1CC[C@@]2(OC1)OC1CC3C4CC=C5CC(O)CCC5(C)C4CCC3(C)C1[C@@H]2C (stereo partly drawn) | 119% | 
C#C[C@]1(O)CC[C@@H]2[C@@H]3CCC4=CC(=O)CC[C@@H]4[C@H]3CC[C@@]21CC |  | 8.3 nM (active)
COc1ccc(S(=O)(=O)Nc2cccnc2Nc2ccc(O)cc2)cc1 | 94.4% | 
C=C(C)[C@@H]1CC[C@]2(C(=O)O)CC[C@]3(C)[C@H](CC[C@@H]4[C@@]5(C)CC[C@H](O)C(C)(C)[C@@H]5CC[C@]43C)[C@@H]12 | 94.4% | 
CC(=O)OCC(=O)[C@@]1(O)CC[C@H]2[C@@H]3CCC4=CC(=O)CC[C@]4(C)[C@@H]3C(=O)C[C@@]21C | 96.2% | 
CC(=O)SCC(Cc1ccccc1)C(=O)NCC(=O)OCc1ccccc1 (stereo not drawn) |  | 5900 nM (active)
C[C@H](CCC(=O)O)[C@H]1CC[C@H]2[C@@H]3[C@H](O)C[C@@H]4C[C@H](O)CC[C@]4(C)[C@@H]3CC[C@]12C | 86% | 
CCOc1cc2ncc(C#N)c(Nc3ccc(OCc4ccccn4)c(Cl)c3)c2cc1NC(=O)C=CCN(C)C |  | 469 nM (active)
c1cc(CN2CCCNCCNCCCNCC2)ccc1CN1CCCNCCNCCCNCC1 | 114% | 

Structure (SMILES) | viability (% of control) | Potency
C=CC(=O)N1CCc2ccc(-n3c(=O)ccc4cnc5ccc(-c6cnn(C)c6)cc5c43)cc21 |  | 833 nM (active)
NC[C@H]1O[C@H](O[C@H]2[C@@H](O)[C@@H](O[C@H]3O[C@H](CO)[C@@H](O)[C@H](N)[C@@H]3O)[C@H](N)C[C@@H]2N)[C@H](N)C[C@H]1O | 106% | 
N#CNC(=NCCCCCCOc1ccc(Cl)cc1)Nc1ccncc1 |  | 662 nM (active)
C[C@H]1COc2c(N3CCN(C)CC3)c(F)cc3c(=O)c(C(=O)O)cn1c23 | 97% | 
Oc1cc(-c2nc(-c3ccccc3)[nH]c2-c2ccncc2)ccc1Cl |  | 332 nM (active)
O=c1[nH]c(=O)n([C@H]2C[C@@H](O)[C@@H](CO)O2)cc1C=CBr | 77.2% | 
COC[C@H](NC(=O)c1cnc(C)s1)C(=O)N[C@@H](COC)C(=O)N[C@@H](Cc1ccccc1)C(=O)[C@@]1(C)CO1 |  | 37.2 nM (active)
CN(C)CCN1C(=O)c2cccc3cc(N)cc(c23)C1=O |  | 16600 nM (active)
CCNC(=O)Nc1ccc(-c2nc3c(c(N4CCOC[C@H]4C)n2)CCN(C2COC2)C3)cc1 |  | 209 nM (active)
COC(=O)[C@H](CCCN=C(N)N)NS(=O)(=O)c1ccc(C)cc1 | 102% | 
COc1cc([C@@H]2c3cc4c(cc3[C@@H](O[C@@H]3O[C@@H]5CO[C@@H](c6cccs6)O[C@@H]5[C@H](O)[C@@H]3O)[C@H]3COC(=O)[C@H]23)OCO4)cc(OC)c1O |  | 833 nM (active)
CCOC(=O)[C@H](CCc1ccccc1)N[C@@H](C)C(=O)N1[C@@H](C(=O)O)C[C@H]2CCC[C@@H]21 |  | 7430 nM (active)
CC(C)c1cnn2c(NCc3ccccc3)cc(NCCCCCCN)nc12 |  | 14800 nM (active)
O=C(CCCCCCC(=O)Nc1cccnc1)NO |  | 5900 nM (active)
COc1cc([C@@H]2c3cc4c(cc3[C@H](O)[C@H]3COC(=O)[C@@H]23)OCO4)cc(OC)c1OC |  | 66.2 nM (active)
O=c1ccn([C@@H]2O[C@H](CO)[C@H](O)[C@@H]2F)c(=O)[nH]1 | 129% | 

— PubChem BioAssay (NCATS)
